HCV inhibitor: qHTS Assay for Inhibitors of Hepatitis C Virus (HCV) | Potency, µM (doses to about 41.8 µM), inactives show top-dose activity change, negative = inhibition, usual class: inhibitors | actives 3.4% (n = 340,000) | Huh7.5.1 HCVcc-Cre infection, luciferase reporter, 44 h; active = well fitted inhibition curve with a large enough effect; inconclusive = small, poorly fitted or top-dose-only effect, or another doubt; inactive = no such curve, though single readings can be large or run the other way; also: potency is read from the fitted curve at half-maximal effect
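Cells (1,000/well) were plated 4 h before compound, then infected with HCVcc-Cre virus (~0.5 moi). After 44 h further culture, infection was read as luciferase luminescence following a 15 min substrate incubation at room temperature.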
Vaccinia Venus: qHTS for Stage-Specific Inhibitors of Vaccinia Orthopoxvirus: Venus Reporter Primary qHTS | Potency, µM (highest dose often 36.5 µM), for inactives: top-dose activity change, negative = inhibition, actives largely listed as inhibitors | actives 0.46% (n = 330,000) | AID 720580, 2013 | Vaccinia virus Venus reporter expression, fluorescence; calls by dose curve; tested in A549 cells; also: potency is read from the fitted curve at half-maximal effect; nearly all actives have a fitted effect of over 30% in size
FMDV antiviral: High Throughput Screening for Foot and Mouth Disease Virus Antivirals | Potency, µM (highest dose often 57.9 µM), for the others: at the highest dose activity change, negative = inhibition, hits mostly inhibitors | FMDV antiviral cell-based qHTS | actives 1.2% (n = 410,000); calls by dose curve; tested in HEK293T cells; also: read-out not given here; potency is read from the fitted curve at half-maximal effect; nearly all actives have a fitted effect of over 45% in size
HCMV inh: qHTS Assay for inhibitors of the human cytomegalovirus (HCMV). actives 4.5% (n = 410,000). HFF cells, HCMV-luciferase reporter, 72 h; stronger effect = lower value. AID 1259415, 2018. activity change, negative = inhibition, % at 57.5 µM; in the data active = activity change below about -60%; inconclusive = no clear call, values can overlap the other calls; inactive = above about -39%
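Cell-based, HFFs, 1000 cells/well, 16 h 37C; cpds in DMSO + HCMV-luc, MOI 1 PFU/cell; 72 h 37C; OneGlo luminescence after 5 min RT; norm. to buffer vs Salinomycin 10uM.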
Vaccinia mCherry: qHTS for Stage-Specific Inhibitors of Vaccinia Orthopoxvirus: mCherry Reporter Primary qHTS; Vaccinia virus mCherry reporter infection, fluorescence; Potency, µM (highest dose often 36.5 µM), for inactives: at the highest dose activity change, negative = inhibition, most hits filed as inhibitors; actives 0.63% (n = 310,000); calls by dose curve; tested in A549 cells; also: potency is read from the fitted curve at half-maximal effect; nearly all actives have a fitted effect of over 35% in size
Numbers without * were called inactive; i = inactive; ? = inconclusive; nt = not tested or not shown; [ ] = another dose, or the depositor's remark. Compounds with a hit are over-represented: about 7.3% of the library has one in this group of screens. % is scaled to controls: 0 for no effect and ±100 for the full control effect.

SMILES	HCV inhibitor	Vaccinia Venus	FMDV antiviral	HCMV inh	Vaccinia mCherry
C/C(=N\Nc1nc(N)cc(Cl)n1)c1ccc(Cl)c(Cl)c1	11µM*	-19%	-13%	-39	-20%
CN(C)S(=O)(=O)c1cccc(NC(=O)CSc2ncnc3ccccc23)c1	7.9µM*	?	?	-15	?
COc1ccccc1-c1cccc([C@@H]2C[C@H]3[C@H](CON3C)CN2Cc2ccccc2)c1	8.9µM*	-17%	0%	-8	i
O=C(NN1CCOCC1)c1cc(-c2ccc(Br)cc2)nc2ccccc12	11%	-1%	0%	-60*	-6%
COc1ccc(C(=O)/C=C/c2ccccc2)c(O)c1	?	-8%	-1%	-106*	-12%
CCCS(=O)(=O)c1nc(S(=O)(=O)c2ccc(C)cc2)c(N2CCN(C)CC2)s1	5%	nt	0%	?	nt
O=c1c(-c2ccc(Cl)cc2)nc2cnc(N3CCNCC3)nc2n1Cc1ccc(F)cc1	nt	nt	-5%	nt	nt
CCCCN1C(=O)C(CC(=O)NC(c2ccccc2)c2ccccc2)CC(C(=O)N(C(C)C)C(C)C)=C1C (centres undefined)	nt	-19%	?	2	-7%
COc1ccccc1C(=O)NC1CCN(C(=O)Nc2ccc(F)cc2)CC1	9%	-21%	-21%	7	-17%
C[C@@H]1CN(Cc2ccc3c(c2)CN(C(=O)CN2CCOc4ccccc4C2)CCO3)C[C@H](C)O1	nt	1%	-7%	nt	-9%
CCN(CC)CCNCc1cc(Br)ccc1OCC(=O)NCc1ccccc1	-20%	nt	-8%	-24	nt
Nc1[nH]n2c(=O)c3c(nc2c1N=Nc1ccccc1)CCCC3	-13%	?	?	?	nt
COCCNC(=O)CN(Cc1ccccc1)S(=O)(=O)c1ccc2nc(C)sc2c1	13%	nt	8%	-61*	nt
CCCCCn1c(CN2CCN(c3cc(Cl)ccc3C)CC2)nc2c1c(=O)[nH]c(=O)n2C	?	nt	28µM*	?	nt
S=C(NC1CCCCC1)N1CCN(C/C=C/c2ccccc2)CC1	8.9µM*	-20%	-17%	42	-26%
COc1cc(/C=N/NC(=O)c2sc(N)c(C#N)c2C)cc(Br)c1O	?	-11%	-7%	-67*	?
c1cncc(Nc2nc(-c3cccs3)cs2)c1	3.2µM*	nt	59%	157	nt
CCN1CCN(Cc2ccc(NC(=O)c3ccc(C)c(/C=C/c4cnc(Nc5cc(N6CCNCC6)nc(C)n5)cn4)c3)cc2C(F)(F)F)CC1	?	8.9µM*	?	nt	?
CCOc1ccc(/C=C/c2nc(C#N)c(NCc3ccc(OC)cc3)o2)cc1	nt	?	-21%	8	?
CCN(CC)CCCN1C(=O)CSC1c1ccc([N+](=O)[O-])cc1 (centres undefined)	12%	nt	-3%	-102*	nt
COc1cc(/C=N/O)ccc1OCc1ccc(C(=O)O)cc1	27%	0%	4.5µM*	59	-7%
Cc1cnc(CNc2cc(-c3ccoc3)ncn2)cn1	nt	17%	-23%	nt	5%
COc1cccc(C(=O)Nc2cccc(NC(=O)c3cccs3)c2)c1	?	nt	13%	45	nt
O=C(CCCO)NNc1c2ccccc2nc2ccccc12	1µM*	-4%[7.34 µM]	-3%	-21	-22%[7.34 µM]
CCOC(=O)[C@@H]1[C@H]2COc3ccccc3[C@@H]2N2C(=O)N(c3cccc(F)c3)C(=O)[C@]12C	-5%	-19%	9%	35	-14%
SMILES	HCV inhibitor	Vaccinia Venus	FMDV antiviral	HCMV inh	Vaccinia mCherry
COc1ccc(C2C(C(=O)c3cccs3)=C(O)C(=O)N2CCN2CCOCC2)c(OC)c1 (centres undefined)	20%	nt	-4%	38	nt
COc1cc(Nc2c3c(nc4ccccc24)CCC3)cc(OC)c1OC	?	?	-15%	-75*	?
CC12CCC3C(CCC4CC(O)CCC43C)C1CC=C2c1ccccc1 (centres undefined)	nt	nt	-12%	nt	nt
CC(=O)c1cccc(NC(=O)c2cc3nc(-c4ccc(Br)cc4)cc(C(F)(F)F)n3n2)c1	nt	?	-13%	-5	13µM*
C[C@@H]1CN([C@@H](C)CO)C(=O)CCCn2cc(nn2)CO[C@H]1CN(C)C(=O)Nc1ccc2c(c1)OCCO2	nt	nt	nt	36	nt
O=C(Cc1ccc(F)cc1)NCCc1csc2nc(-c3ccccc3F)nn12	nt	-19%	-12%	4	-13%
O=c1cc2oc3cc(O)c(O)cc3c(-c3ccccc3[N+](=O)[O-])c-2cc1O	?	-11%	?	-64*	-21%
COc1cccc(CNC(=O)Cn2cccc2C(=O)c2ccccc2C)c1	1%	-4%	10%	4	-18%
Cc1ccc(C)c(S(=O)(=O)c2nnn3c2nc(Nc2ccc(C)c(C)c2)c2sccc23)c1	nt	-20%	-5%	3	-15%
CC(C)Cn1c(N)c(C(=O)COC(=O)c2ccccc2F)c(=O)n(C)c1=O	11µM*	-3%	-5%	-21	-14%
O=C(/C=C/c1ccccc1[N+](=O)[O-])Nc1cccc(S(=O)(=O)NC2=NCCCCC2)c1	3.2µM*	-17%	3%	1	i
COc1ccc(NCc2cccn2-c2nnc(N3CCC(C)CC3)s2)c(OC)c1	nt	-15%	2µM*	-21	-12%
COc1ccc(-c2noc(-c3ccccc3Cl)n2)cc1OC	10µM*	-1%	nt	61	-4%
COc1ccc(-n2ncc3c(N4CCN(Cc5ccccc5)CC4)ncnc32)cc1	?	?	35µM*	-95*	?
COc1ccccc1N1CCN(Cc2cc(=O)oc3cc(C)cc(C)c23)CC1	nt	-8%	-28%	-13	i
COc1ccc(OC)c(NC(=O)N2CC(C)Oc3ccc(C)cc32)c1 (centres undefined)	nt	-12%	-12%	4	-9%
O=C(Nc1nc(-c2ccccc2)ns1)c1ccncc1	11%	3%	16%	32	-7%
Cn1c2ccccc2c(=O)c2c(=O)n(-c3ccc(F)cc3)c(-c3cccs3)nc21	-13%	0%	0%	0	-5%
CC[n+]1ccc(/C=C/c2ccc(N(C)C)cc2)c2ccccc21	4.5µM*	i	18µM*	-99*	i
Cc1[nH]c(-c2ccc3c(c2)OCO3)nc1C(=O)O	4%	-6%	7%	20	11%
CCCC(=O)NC(c1ccc(OC)cc1)c1ccc2cccnc2c1O (centres undefined)	3.2µM*	?	-12%	-99*	8.9µM*
O=C(COC(=O)C1=Cc2ccccc2OC1)NCc1ccccc1	7%	-13%	-8%	-12	-16%
Cc1ccc(-n2c(C)cc(C(=O)CSc3n[nH]c(N)n3)c2C)cc1	?	nt	-8%	-70*	nt
Cn1cccc1/C=N/NC(=O)c1sc2ccccc2c1Cl	-15%	-24%	37%	-102*	nt
COc1ccc(C=NNC(=S)NN=Cc2ccc(OC)c(OC)c2)cc1OC	-21%	-5%	18%	-102*	-24%
COC(=O)C1=C(C(=O)OC)[C@]2([C@@H]3C/C=C\CN[C@@H](Cc4ccccc4)C(=O)N3Cc3ccccc3)C=C[C@H]1O2	nt	-19%	nt	nt	-9%
